# Results filed as inconclusive are left out. Activity calls are given as the source filed them. Cut-off read from the data, not from the text of the source, unless noted: active = inhibition above about 80%; inactive = the rest.
# Tests used:
# [1] = growth inhibition of DIPG glioma cells, dose response, cell-based, SU-DIPG-XVII, MIPE5.0, CellTiter-Glo, qHTS (AID 1347060; cut-off not given, nearly all actives have AC50 up to about 26 µM;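 note: cells exposed to compound for 48 hours before viability readout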); conditions: SU-DIPG-XVII viability, CellTiter-Glo ATP luminescence
# [2] = growth inhibition of DIPG glioma cells, dose response, cell-based, JHH-DIPG-1, MIPE4.0, CellTiter-Glo, qHTS (AID 1347062; cut-off not given, nearly all actives have AC50 up to about 27 µM); conditions: JHH-DIPG-1 viability, CellTiter-Glo ATP luminescence
# [3] = viability loss in pontine glioma line – cell-based, SU-DIPG-XXV, MIPE5.0, CellTiter-Glo, qHTS, dose response (AID 1347065; cut-off not given, nearly all actives have AC50 up to about 26 µM;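 note: cells exposed to compound for 48 hours before ATP readout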); conditions: CellTiter-Glo ATP luminescence
# [4] = SU-DIPG-VI glioma cell viability, MIPE4.0 library, CellTiter-Glo luminescence, qHTS (AID 1347066; cut-off not given, nearly all actives have AC50 up to about 30 µM;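 note: cells exposed to compound for 48 hours before readout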); conditions: CellTiter-Glo ATP luminescence
# [5] = growth inhibition of DIPG glioma cells, dose response, cell-based, SU-DIPG-XIII, MIPE4.0, CellTiter-Glo, qHTS (AID 1347061; cut-off not given, nearly all actives have AC50 up to about 37 µM;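 note: cells exposed to compound for 48 hours before readout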); conditions: SU-DIPG-XIII viability, CellTiter-Glo ATP luminescence
# [6] = growth inhibition of DIPG glioma cells, dose response, cell-based, SU-DIPG-IV, MIPE4.0, CellTiter-Glo, qHTS (AID 1347063; cut-off not given, nearly all actives have AC50 up to about 30 µM;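 note: compound exposure lasted 48 hours before the viability readout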); conditions: SU-DIPG-IV viability, CellTiter-Glo ATP luminescence
# [7] = target: ATP-dependent translocase ABCB1 (Homo sapiens) (UniProt P08183); assay: MDR1 (ABCB1) efflux transporter inhibition, cell-based (AID 377; in the data active = fluorescence slope change above about 50%); conditions: MDR1-expressing cells, fluorescent substrate accumulation slope; stronger effect = higher value; concentration not given here
# [8] = test system: Hepatitis C virus NS3 helicase; assay: HCV NS3 helicase inhibitors, primary screen, biochemical, fluorescence polarization, LOPAC1280 library (AID 687035; in the data active = inhibition above about 37%); conditions: Purified HCV NS3 helicase, Cy5-dT15 ssDNA binding fluorescence polarization; stronger effect = higher value; concentration not given here
# [9] = Cy5 fluorescence quenching or enhancement artefacts, artefact control for HCV NS3 helicase inhibitor project, biochemical, LOPAC1280 (AID 687037; call rule not given here); conditions: Cy5-DNA-NS3h complex fluorescence interference counterscreen
# [10] = LFS_MB_P medulloblastoma growth inhibition, cell-based, chromothripsis tumors, cisplatin or BGB combos (AID 1671449); conditions: LFS_MB_P medulloblastoma cells;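 note: cells exposed for 96 hours; 0% = vehicle DMSO and 100% = killing by high DMSO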
# [11] = HDN33 neuroblastoma growth inhibition, cell-based, chromothripsis tumors, cisplatin or BGB combos (AID 1671450); conditions: HDN33 neuroblastoma cells, stronger effect = higher value;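 note: cells exposed to compound for four days; 0% = vehicle DMSO and 100% = cell killing by high DMSO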
# [12] = ICB984 medulloblastoma cell growth inhibition, synergistic combos for chromothripsis tumors, cisplatin or BGB combos (AID 1671451; call rule not given here;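 note: cells exposed for 96 hours before readout; 0% = vehicle DMSO and 100% = killing by high DMSO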); conditions: ICB984 medulloblastoma cells, drug combinations, stronger effect = higher value
# [13] = HTB85 osteosarcoma cell growth inhibition, synergistic combos for chromothripsis tumors, BGB or cisplatin IC20 combos (AID 1671453); conditions: HTB85 osteosarcoma cells, drug combinations, stronger effect = higher value;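 note: cells exposed for 96 hours before readout; 0% = vehicle DMSO and 100% = high DMSO killing control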
# [14] = MDA-MB-436 breast carcinoma cell growth inhibition, synergistic combos for chromothripsis tumors, BGB or cisplatin combos (AID 1671458; call rule not given here;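 note: cells exposed for 96 hours; 0% = vehicle DMSO and 100% = killing by high DMSO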); conditions: MDA-MB-436 breast carcinoma growth inhibition, drug combinations, stronger effect = higher value
# [15] = growth inhibition of BT084 medulloblastoma cells, cell-based, ICGC_MB145, cisplatin and BGB IC40 combos (AID 1671461); conditions: drug combinations, stronger effect = higher value;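 note: cells exposed to drugs for 96 hours; 0% = vehicle DMSO and 100% = high DMSO full killing control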
# [16] = growth inhibition of RCMB18 medulloblastoma cells, cell-based, cisplatin and BGB IC40 combos (AID 1671462); conditions: stronger effect = higher value;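 note: cells exposed to compound for four days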
# [17] = growth inhibition of CRL1545 osteosarcoma cells, cell-based, cisplatin and BGB IC20 combos (AID 1671464); conditions: stronger effect = higher value;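 note: cells exposed to compound for 96 hours before readout; 0% = vehicle DMSO and 100% = high DMSO killing control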
# [18] = measured here: with BGB IC20 combination, at 0.5 µM
# [19] = measured here: with cisplatin IC20 combination, at 0.5 µM
# Chain of ATP-dependent translocase ABCB1 (Homo sapiens) (P08183 whole entry, looked up): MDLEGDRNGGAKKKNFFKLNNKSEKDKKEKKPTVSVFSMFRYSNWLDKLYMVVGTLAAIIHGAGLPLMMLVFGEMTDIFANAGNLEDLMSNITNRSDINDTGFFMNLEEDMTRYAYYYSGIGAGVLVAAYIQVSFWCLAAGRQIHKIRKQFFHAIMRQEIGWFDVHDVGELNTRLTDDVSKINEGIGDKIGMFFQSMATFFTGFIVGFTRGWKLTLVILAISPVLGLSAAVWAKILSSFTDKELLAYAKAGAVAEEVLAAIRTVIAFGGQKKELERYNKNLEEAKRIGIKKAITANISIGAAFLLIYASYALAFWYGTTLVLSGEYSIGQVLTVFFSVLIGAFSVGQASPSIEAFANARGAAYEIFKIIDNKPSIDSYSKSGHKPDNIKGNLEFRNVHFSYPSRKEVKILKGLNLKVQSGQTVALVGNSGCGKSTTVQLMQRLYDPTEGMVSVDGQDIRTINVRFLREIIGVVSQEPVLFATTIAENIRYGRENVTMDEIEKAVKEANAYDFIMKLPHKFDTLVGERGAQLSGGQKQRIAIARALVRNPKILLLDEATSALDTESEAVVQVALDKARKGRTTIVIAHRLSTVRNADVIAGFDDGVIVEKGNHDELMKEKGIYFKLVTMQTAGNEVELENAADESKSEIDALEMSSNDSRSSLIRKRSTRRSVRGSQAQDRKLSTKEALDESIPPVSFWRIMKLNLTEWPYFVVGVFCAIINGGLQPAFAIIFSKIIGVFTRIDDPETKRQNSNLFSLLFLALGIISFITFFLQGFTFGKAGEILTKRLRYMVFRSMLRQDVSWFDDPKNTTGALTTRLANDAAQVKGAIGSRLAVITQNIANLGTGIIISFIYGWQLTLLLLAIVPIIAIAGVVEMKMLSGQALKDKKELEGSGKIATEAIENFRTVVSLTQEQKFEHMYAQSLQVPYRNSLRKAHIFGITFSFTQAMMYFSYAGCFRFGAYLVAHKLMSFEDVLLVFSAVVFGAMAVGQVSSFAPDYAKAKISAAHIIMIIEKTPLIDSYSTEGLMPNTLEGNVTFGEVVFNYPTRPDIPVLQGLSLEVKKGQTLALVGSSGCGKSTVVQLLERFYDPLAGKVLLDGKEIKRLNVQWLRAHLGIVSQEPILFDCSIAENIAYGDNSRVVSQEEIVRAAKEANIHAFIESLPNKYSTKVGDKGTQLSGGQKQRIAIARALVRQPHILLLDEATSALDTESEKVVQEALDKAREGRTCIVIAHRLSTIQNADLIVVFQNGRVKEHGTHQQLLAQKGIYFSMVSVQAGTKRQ
smiles,measurement,setting,value
COc1ccc(-c2coc3cc(O)cc(O)c3c2=O)cc1,AC50,[1],26.3 µM (active)
same,outcome,[2],inactive
same,outcome,[3],inactive
same,outcome,[4],inactive
Nc1ccc(S(=O)(=O)Nc2ncccn2)cc1,outcome,[5],inactive
same,outcome,[2],inactive
same,outcome,[6],inactive
same,outcome,[4],inactive
CCn1nc(C(=O)O)c(=O)c2cc3c(cc21)OCO3,fluorescence slope change,[7],14.5% (inactive)
same,inhibition,[8],-4% (inactive)
same,fluorescence ratio (interference),[9],1 (inactive)
same,inhibition,"[10]; at 0.5 µM, stronger effect = higher value",-4.36% (inactive)
same,inhibition,"[10]; measured here: combination with BGB IC20, at 0.005 µM",-22%
same,inhibition,"[10]; measured here: combination with BGB IC40, at 0.005 µM",-16.5%
same,inhibition,"[10]; measured here: combination with BGB IC40, at 0.05 µM",-12.9%
same,inhibition,"[10]; measured here: combination with cisplatin, at 0.5 µM, stronger effect = higher value",-13.6%
same,inhibition,"[10]; measured here: combination with cisplatin, at 5 µM, stronger effect = higher value",-41.5%
same,inhibition,"[11]; BGB combo, at 5 µM",-23.8%
same,inhibition,[11]; at 0.5 µM,-7.41% (inactive)
same,inhibition,"[11]; cisplatin combo, at 5 µM",-10.5%
same,inhibition,[11]; [18],-15.2%
same,inhibition,[11]; [19],-1.32%
same,inhibition,"[11]; single agent, at 5 µM",-41.5%
same,inhibition,"[12]; BGB IC20 combo, at 0.005 µM",-15.8%
same,inhibition,"[12]; BGB IC40 combo, at 0.005 µM",-16.7%
same,inhibition,"[12]; BGB IC40 combo, at 0.05 µM",-9.96%
same,inhibition,[12]; at 0.5 µM,-5.52% (inactive)
same,inhibition,"[12]; cisplatin combo, at 0.05 µM",-9.96%
same,inhibition,"[12]; cisplatin combo, at 0.5 µM",-1.52%
same,inhibition,"[12]; cisplatin combo, at 5 µM",-43.4%
same,inhibition,"[12]; measured here: 5 uM single agent, at 5 µM",-20.7%
same,inhibition,[13]; at 0.5 µM,-28.8% (inactive)
same,inhibition,"[13]; measured here: with BGB IC20, at 0.5 µM",-63%
same,inhibition,"[13]; measured here: with BGB IC20, at 5 µM",5.32%
same,inhibition,"[13]; measured here: with cisplatin IC20, at 0.5 µM",-29.8%
same,inhibition,"[13]; measured here: with cisplatin IC20, at 5 µM",-12.6%
same,inhibition,"[13]; single agent, at 5 µM",-6.73%
same,inhibition,[14]; at 0.5 µM,-10.8% (inactive)
same,inhibition,"[14]; measured here: BGB combination, at 0.5 µM",-3.35%
same,inhibition,"[14]; measured here: BGB combination, at 5 µM",-16.6%
same,inhibition,"[14]; measured here: cisplatin combination, at 0.5 µM",-23.3%
same,inhibition,"[14]; measured here: cisplatin combination, at 5 µM",-13.2%
same,inhibition,[15]; at 0.5 µM,-21.7% (inactive)
same,inhibition,"[15]; cisplatin combination, at 0.5 µM",-15.5%
same,inhibition,"[15]; cisplatin combination, at 5 µM",-34.6%
same,inhibition,"[15]; measured here: BGB IC40 combination 0.05 uM, at 0.05 µM",-12.7%
same,inhibition,"[15]; single agent, at 5 µM",-10.2%
same,inhibition,[16]; at 0.5 µM,-22.9% (inactive)
same,inhibition,"[16]; cisplatin combo, at 5 µM",-5.51%
same,inhibition,"[16]; measured here: BGB IC40 combination, at 0.05 µM",-14.3%
same,inhibition,"[16]; measured here: combination with cisplatin, at 0.5 µM",-7.95%
same,inhibition,"[16]; single agent, at 5 µM",-10.2%
same,inhibition,[17]; at 0.5 µM,-33.4% (inactive)
same,inhibition,[17]; [18],-23%
same,inhibition,[17]; [19],-38.6%
same,inhibition,"[17]; single agent, at 0.05 µM",5.27%
same,inhibition,"[17]; single agent, at 5 µM",10.4%
